PubChem BioAssay (NCATS)
Inconclusive results are not listed. Where a call stands in place of a potency, no number is given. Activity calls are given as the source filed them. Calls follow the shape of the dose curve; as a rule, active = well fitted inhibition curve with a large enough effect; inconclusive = small, poorly fitted or top-dose-only effect; inactive = flat fitted curve, though single readings scatter.

What was measured:
Assay in all cases: qHTS profiling for inhibitors of Plasmodium falciparum proliferation (AID 504749); also: nearly all actives have a fitted effect of over 60% in size
Settings in all cases: P. falciparum in erythrocytes, SYBR Green DNA, 72 h; series mostly up to 28.7 µM
CP269 = tested on: CP269
Outline: (§1)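 Three-day growth assay of blood-stage parasites in erythrocytes (0.3% parasitemia, 2.5% hematocrit) at 37 C, 5% CO2, quantified by SYBR Green DNA staining after overnight detergent lysis.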

CP286 = tested on: CP286
Outline: as §1

CP291 = tested on: CP291
Outline: as §1

CP297 = tested on: CP297
Outline: as §1

CP305 = tested on: CP305
Outline: as §1

CP315 = tested on: CP315
Outline: as §1

CP325 = tested on: CP325
Outline: as §1

CP329 = tested on: CP329
Outline: as §1

CP335 = tested on: CP335
Outline: as §1

DFO2036 = tested on: DFO2036
Outline: as §1
Potency is read from the fitted curve at half-maximal effect.

| Structure (SMILES) | Potency (CP269) | Potency (CP286) | Potency (CP291) | Potency (CP297) | Potency (CP305) | Potency (CP315) | Potency (CP325) | Potency (CP329) | Potency (CP335) | Potency (DFO2036) |
| --- | --- | --- | --- | --- | --- | --- | --- | --- | --- | --- |
| CC(=O)[C@H]1CC[C@H]2[C@@H]3CC[C@H]4C[C@](C)(O)CC[C@]4(C)[C@H]3CC[C@]12C | inactive | inactive | inactive | inactive | inactive | inactive | inactive | inactive | inactive | inactive |
| CCC(COC(=O)c1cc(OC)c(OC)c(OC)c1)(c1ccccc1)N(C)C (stereo unspecified) | inactive | inactive | inactive | inactive | inactive | inactive | inactive | inactive | inactive | inactive |
| Oc1ccccc1-c1ccccc1 | inactive | inactive | inactive | inactive | inactive | inactive | inactive | inactive | inactive | inactive |
| Oc1cccc2cccnc12 | inactive | inactive | inactive | inactive | inactive | inactive | inactive | inactive | inactive | inactive |
| NCC(CC(=O)O)c1ccc(Cl)cc1 (stereo unspecified) | inactive | inactive | inactive | inactive | inactive | inactive | inactive | inactive | inactive | inactive |
| CC(C)CC(N(C)C)C1(c2ccc(Cl)cc2)CCC1 (stereo unspecified) | inactive | inactive | inactive | inactive | inactive | inactive | inactive | inactive | inactive | inactive |
| CC(C)(C)CC(C)(C)c1ccc(O)cc1 | inactive | inactive | inactive | inactive | inactive | inactive | inactive | inactive | inactive | inactive |
| NP(N)(=O)NC(=O)c1ccc(F)cc1 | inactive | inactive | inactive | inactive | inactive | inactive | inactive | inactive | inactive | inactive |
| CN1CCN(C(=O)O[C@H]2c3nccnc3C(=O)N2c2ccc(Cl)cn2)CC1 | inactive | inactive | inactive | inactive | inactive | inactive | inactive | inactive | inactive | inactive |
| OCCOc1ccccc1 | inactive | inactive | inactive | inactive | inactive | inactive | inactive | inactive | inactive | inactive |
| O=C(NC(O)C(Cl)(Cl)Cl)NC(O)C(Cl)(Cl)Cl (stereo unspecified) | inactive | inactive | inactive | inactive | inactive | inactive | inactive | inactive | inactive | inactive |
| Nc1ccncc1 | inactive | inactive | inactive | inactive | inactive | inactive | inactive | inactive | inactive | inactive |
| CCOC(=O)C1(c2ccccc2)CCN(CCC(C#N)(c2ccccc2)c2ccccc2)CC1 | 4.26 µM (active) | 2.82 µM (active) | 4.26 µM (active) | 5.36 µM (active) | 4.78 µM (active) | 4.78 µM (active) | 4.26 µM (active) | 3.79 µM (active) | 3.38 µM (active) | 2.82 µM (active) |
| CN1C(=S)CN=C(c2ccccc2)c2cc(Cl)ccc21 | inactive | inactive | inactive | inactive | inactive | inactive | inactive | inactive | inactive | inactive |
| Clc1ccc(COC(Cn2ccnc2)c2ccc(Cl)cc2Cl)cc1 (stereo unspecified) | 4.78 µM (active) | 3.98 µM (active) | 7.57 µM (active) | 3.79 µM (active) | 13.5 µM (active) | 15.1 µM (active) | 9.53 µM (active) | 10.7 µM (active) | 4.26 µM (active) | 2.51 µM (active) |
| CCCC(C)(COC(N)=O)COC(=O)NC(C)C (stereo unspecified) | inactive | inactive | inactive | inactive | inactive | inactive | inactive | inactive | inactive | inactive |
| CC[N+]1(C)CCCC(OC(=O)C(O)(c2ccccc2)c2ccccc2)C1 (stereo unspecified) | inactive | inactive | inactive | inactive | inactive | inactive | inactive | inactive | inactive | inactive |
| CC1NCCOC1c1ccccc1 (stereo unspecified) | inactive | inactive | inactive | inactive | inactive | inactive | inactive | inactive | inactive | inactive |
| c1ccc(C2CC2)c(OCC2=NCCN2)c1 | inactive | inactive | inactive | inactive | inactive | inactive | inactive | inactive | inactive | inactive |
| Cn1c(CCCC(=O)O)nc2cc(N(CCCl)CCCl)ccc21 | inactive | inactive | inactive | inactive | inactive | inactive | inactive | inactive | inactive | inactive |
| NCCc1cc(O)c(O)cc1O | inactive | inactive | inactive | inactive | inactive | inactive | inactive | inactive | inactive | inactive |
| CC(=O)[C@H]1CC[C@H]2[C@@H]3CC[C@H]4C[C@H](O)CC[C@]4(C)[C@H]3C(=O)C[C@]12C | inactive | inactive | inactive | inactive | inactive | inactive | inactive | inactive | inactive | inactive |
| O=P1(NCCCl)OCCCN1CCCl (stereo unspecified) | inactive | inactive | inactive | inactive | inactive | inactive | inactive | inactive | inactive | inactive |

| Structure (SMILES) | Potency (CP269) | Potency (CP286) | Potency (CP291) | Potency (CP297) | Potency (CP305) | Potency (CP315) | Potency (CP325) | Potency (CP329) | Potency (CP335) | Potency (DFO2036) |
| --- | --- | --- | --- | --- | --- | --- | --- | --- | --- | --- |
| CC(=O)Nc1cc([As](=O)(O)O)ccc1O | inactive | inactive | inactive | inactive | inactive | inactive | inactive | inactive | inactive | inactive |
| COc1ccc(C(=O)c2c(C)n(CCN3CCOCC3)c3ccccc23)cc1 | inactive | inactive | inactive | inactive | inactive | inactive | inactive | inactive | inactive | inactive |
| C=C1CC[C@@]2(O)[C@H]3Cc4ccc(O)c5c4[C@@]2(CCN3CC2CC2)[C@H]1O5 | inactive | inactive | inactive | inactive | inactive | inactive | inactive | inactive | inactive | inactive |
| COc1ccccc1N1CCNCC1 | inactive | inactive | inactive | inactive | inactive | inactive | inactive | inactive | inactive | inactive |
| CCC(C(N)=O)N1CCCC1=O (stereo unspecified) | inactive | inactive | inactive | inactive | inactive | inactive | inactive | inactive | inactive | inactive |
| CC1OC(C)OC(C)O1 (stereo unspecified) | inactive | inactive | inactive | inactive | inactive | inactive | inactive | inactive | inactive | inactive |
| FC(F)(F)c1cccc(C2=CCN(CCc3ccc4ccccc4c3)CC2)c1 | inactive | inactive | inactive | inactive | inactive | inactive | inactive | inactive | inactive | inactive |
| CN(C)CCc1ccc(O)cc1 | inactive | inactive | inactive | inactive | inactive | inactive | inactive | inactive | inactive | inactive |
| NCC(O)c1ccc(O)cc1 (stereo unspecified) | inactive | inactive | inactive | inactive | inactive | inactive | inactive | inactive | inactive | inactive |
| CCOP(=S)(OCC)Oc1cc(C)nc(C(C)C)n1 | inactive | inactive | inactive | inactive | inactive | inactive | inactive | inactive | inactive | inactive |
| NN=C(N)N | inactive | inactive | inactive | inactive | inactive | inactive | inactive | inactive | inactive | inactive |
| CC[N+](CC)(CC)CC | inactive | inactive | inactive | inactive | inactive | inactive | inactive | inactive | inactive | inactive |
| O=c1[nH]c2ccccc2n1C1CCN(CCCC(c2ccc(F)cc2)c2ccc(F)cc2)CC1 | – | 11.2 µM (active) | inactive | – | inactive | – | – | inactive | 13.5 µM (active) | inactive |
| c1ccc2c(c1)Nc1ccccc1S2 | – | – | – | – | – | – | – | – | 8.49 µM (active) | – |
| Clc1cccc(N2CCNCC2)c1 | inactive | inactive | inactive | – | inactive | inactive | inactive | inactive | – | inactive |
| O=C1NCN(c2ccccc2)C12CCN(CC1COc3ccccc3O1)CC2 (stereo unspecified) | inactive | inactive | inactive | inactive | inactive | inactive | inactive | inactive | inactive | inactive |
| NCC1(CC(=O)O)CCCCC1 | inactive | inactive | inactive | inactive | inactive | inactive | inactive | inactive | – | inactive |
| CC(C)(C)NCC(O)c1cc(Cl)c(N)c(Cl)c1 (stereo unspecified) | – | inactive | – | – | – | inactive | inactive | inactive | – | inactive |
| CC[C@@H](CO)NC(=O)[C@@H]1C=C2c3cccc4[nH]cc(c34)C[C@H]2N(C)C1 | inactive | inactive | inactive | inactive | inactive | inactive | inactive | inactive | – | inactive |
| C[C@]12C/C(=C/O)C(=O)C[C@@H]1CC[C@@H]1[C@@H]2CC[C@@]2(C)[C@H]1CC[C@]2(C)O | inactive | inactive | – | inactive | inactive | inactive | inactive | inactive | inactive | inactive |
| CCN(C(C)=O)c1cccc(-c2ccnc3c(C#N)cnn23)c1 | inactive | inactive | inactive | – | inactive | inactive | inactive | inactive | inactive | inactive |
| Cc1ncc(CNC(=O)N(CCCl)N=O)c(N)n1 | inactive | inactive | inactive | inactive | inactive | inactive | inactive | inactive | inactive | inactive |
